Screens from PubChem.
Pf Dd2 inh: inhibitors of Plasmodium falciparum Dd2 growth; P. falciparum Dd2 growth, SYBR Green, 72 h; hit rate 4.3% among 120,000; Potency, µM (top dose mostly 28.9 µM), usual class: inhibitors; AID 1347417; active = well fitted inhibition curve with a large enough effect; also: nearly all actives have a fitted effect of over 65% in size
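Readout: SYBR Green fluorescence, 485 nm excitation, 535 nm emission, after ~16 h lysis at 37C. Before that, Dd2-infected red cells (2.5% hematocrit) grew 72 h with compound, 29 uM top final concentration.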
Each line names hits and unclear results; the compound was inactive in the other large screens. This excerpt belongs to a sample that is enriched for hits.

CCOC(=O)c1ccc(N2C(=O)c3n[nH]c(-c4ccco4)c3C2c2ccc(O)c(OCC)c2)cc1 (centres undefined)	none
Cc1noc(-c2ccncc2)c1C(=O)NCCCCc1ccccc1	none
CCn1cc(-c2ccncc2)cc1C(=O)N1CCOCC1	none
CCC(Nc1ccc(-c2nc(-c3ccco3)no2)cc1[N+](=O)[O-])c1ccccc1 (centres undefined)	Pf Dd2 inh 10µM
CCN1C(=O)CCN(C(=O)c2nn(C)c3ccccc23)CC12CCOCC2	none
CC1CCC(NC(=O)c2cc3c(Cl)nc4ccccc4c3s2)CC1 (centres undefined)	none
CCCn1cc(-c2ccncc2)cc1C(=O)N1CCN(C)CC1	none
O=C(NCc1ccncc1)c1ccc2c(c1)OCCN(c1ccccc1)C2	none
O=C(Cc1cccc(F)c1)N1CCC2(CC1)N=C(c1ccc(Cl)cc1)NO2	none
O=C(c1ccc2c(c1)N(Cc1ccc(Cl)cc1)C(=O)c1ccccc1S2=O)N1CCCCC1 (centres undefined)	none
COCCCNC(=O)C1c2ccccc2C(=O)N(CC(C)C)C12CCCCC2 (centres undefined)	none
COCCC1(NC(=O)c2ccco2)CCN(S(C)(=O)=O)CC1	none
Cc1ccc(C(=O)N2CCCC3(CC(c4cccnc4)=NO3)C2)cc1 (centres undefined)	none
COCc1nc(-c2ccc(OC3CN(C(=O)C(C)Oc4ccccc4)C3)cc2)no1 (centres undefined)	none
O=C1Cc2c(-c3cccc4ccccc34)n[nH]c2CN1CCOc1ccccc1	none
CC1=C[C@@H](CNC(=O)CCCC(=O)O)[C@H](C(C)C)C[C@H]1Cc1nc2ccccc2[nH]1	none
CCN1C(=O)COC[C@@H]1[C@H](O)c1ccc(NC(=O)c2cc(C)nn2C)cc1	none
COCCNC(=O)c1nc2nc(-c3ccccc3)c(Cl)cc2n1C	none
COCC(=O)N[C@H]1C[C@@H](Cc2cc(-c3ccccc3)on2)C1(C)C	Pf Dd2 inh 7.9µM
c1cn(CCc2noc(C3CCCO3)n2)c(-c2nc3c(s2)CCCC3)n1 (centres undefined)	none
Cc1ccc(C(=O)N2CCc3cn(C)c4cccc(c34)C2)cc1	none
Cc1cc(-n2c(C)nc3ccccc3c2=O)ccc1NC(=O)c1cccc([N+](=O)[O-])c1	Pf Dd2 inh 8.9µM
Cc1ccc(C2=NC3(CCN(C(=O)c4ccc5c(c4)OCO5)CC3)ON2)cc1	none
CCOc1ccc(N(CC)S(=O)(=O)N2CCCC(C(=O)Nc3cc(Cl)ccc3OC)C2)cc1 (centres undefined)	Pf Dd2 inh 10µM
O=C(c1ccc(Cl)cc1)N1CC2(CCCN2Cc2cccnc2)Cc2ccccc21 (centres undefined)	Pf Dd2 inh 10µM
Cc1nn(C)c(C)c1S(=O)(=O)N1C[C@@H](NS(C)(=O)=O)[C@H](C(C)C)C1	none
CCC(=O)N1Cc2ccccc2OC2(CCN(C)CC2)C1	none
COC[C@@H]1CN(Cc2cccnc2)C[C@H]1c1nc(C)no1	none
CC(C)CC(=O)N1CC[C@H]2COC(=O)N2c2cc(F)ccc2C1	none
COc1ccc(-c2cn(C)c(=O)n3cc(COc4ccnn4C)nc23)c(C)c1	none
CO[C@H]1C(=O)N(C2CCN(Cc3scnc3C)CC2)[C@H]1c1ccncc1	none
CN(C)CCC(=O)N1Cc2ccccc2CC2(CCCN(C)C2)C1 (centres undefined)	none
Cc1cccc(-c2ccc(CN)cc2)c1	Pf Dd2 inh 11.2µM
O[C@@H]1C[C@@H](c2nc(Cc3ccccc3)no2)N(Cc2ccccc2)C1	none
COc1cccc(NC(=O)C2CCN(S(=O)(=O)c3cc(-c4noc(C)n4)ccc3C)CC2)c1	Pf Dd2 inh 10µM
CC(C)(C)c1nc(C(=O)N2CCN(c3ncccn3)CC2)n2ccncc12	Pf Dd2 inh 5µM
CN1CCC([C@@H]2CN(S(=O)(=O)c3ccc(F)c(F)c3)C[C@H]2C(N)=O)CC1	none
Cc1ccc(S(=O)(=O)N2CCC(CCC(=O)NCCCc3ccccc3)CC2)cc1	none
Cc1ccc(NC(=O)c2cnn3c2NC(c2ccccc2)=CC3c2ccccc2)cc1 (centres undefined)	none
CN(C)CCNC(=O)c1cc(-c2ccc(F)cc2)cc2ncn(C)c12	none
CC(C)OCCCNC(=O)c1ccc2c(c1)N(Cc1c(F)cccc1Cl)C(=O)c1ccccc1S2	none
CC(C)C[C@@H]1N[C@H](C(=O)N2CCN(C)CC2)Cc2cn(Cc3ccccn3)c3cccc1c23	none
CC(C)NC(=O)N1CCCC1c1nc(CCOc2ccc(F)cc2)no1 (centres undefined)	none
O=C(c1nc(-c2cccc(C(F)(F)F)c2)c2ccccn12)N1CCOCC1	none
CC(=O)Nc1cccc(-c2ccnc(-c3nnc(C)n3CCc3ccccc3)c2)c1	Pf Dd2 inh 7.94µM
CCc1nc2c(c(-c3ccc(O)cc3)n1)CCN(Cc1ccncc1)CC2	none
Cc1cccc(CN2CCc3c(cc(C(=O)O)n3C)C2)c1	none
CC1(CNc2ccccc2)COc2ccc(C(=O)N3CC(O)C3)cc2N1 (centres undefined)	none
CC(C)n1cnnc1CN1CCN(Cc2ccccn2)[C@@H]2CS(=O)(=O)C[C@@H]21	none
COc1ccccc1C(=O)N1CCC(c2nnc3n2C(C(=O)O)CC3)CC1 (centres undefined)	none
O=C(Nc1nc2n(n1)C(c1ccc(F)cc1)C=C(c1ccccc1)N2)c1ccc(Cl)cc1 (centres undefined)	Pf Dd2 inh 10µM
CC(=O)N1Cc2ccccc2CC2(CCN(CC3CCCC3)CC2)C1	none
C[C@@]1(NC(=O)Cc2ccccc2)OC[C@H]2CC[C@@H](C(=O)NC(c3ccccc3)c3ccccc3)N2C1=O	none
CCN(CC)CCNC(=O)c1ccc2c(c1)sc1nc(-c3ccc(F)cc3)cn12	Pf Dd2 inh 3.16µM
COc1cc(NC(=O)NC(C)c2c(-n3cccc3)sc3c2CCCC3)cc(OC)c1OC (centres undefined)	none
O=c1cc(N2CCOCC2)oc2c(-c3cccnc3)nccc12	none
O=C(O)c1ccc2c(c1)n(Cc1cccc(F)c1)c(=O)c1ccnn12	none
CSc1ccc(NC2=N[C@H]3[C@@H](O)[C@H](O)C[C@H](C(=O)NCCN4CCOCC4)[C@H]3S2)cc1	none
COc1ccc(CN2Cc3[nH]cnc3C[C@H]2C(=O)NCc2ccc(Cl)cc2)c2ccccc12	none
Fc1cccc(CN2CCC(Cc3nc(-c4ccccc4)n[nH]3)C2)c1 (centres undefined)	Pf Dd2 inh 3.55µM
O=C(NCCN1CCCCC1)c1cccnc1N1CC2CC(C1)[C@H]1CCCC(=O)N1C2 (some centres undefined)	none
O=Cc1ccc(-c2cccc(Cl)c2)cc1	none
CC(=O)Nc1ccc(NC(=O)c2cc(-c3ccncc3)cn2Cc2ccccc2C)cc1	Pf Dd2 inh 3.2µM
COc1ccc(C(=O)/C=C/c2cn(CC(O)CN3CCc4ccccc43)c3ccccc23)cc1OC (centres undefined)	Pf Dd2 inh 8.9µM
O=C(CCS(=O)(=O)c1ccccc1)N(Cc1cccnc1)c1nc2ccc(F)cc2s1	none
CCOc1ccc(CCNC(=O)c2ccc(-n3c(C)cc4c3CCCC4)cc2)cc1OCC	Pf Dd2 inh 7.94µM
Oc1cccc(CN(Cc2cn(-c3ccccc3)nn2)C2CC2)c1	none
CCOC(=O)C1=C(C)N=C2SC=C(CC(=O)N3CCOCC3)N2C1c1ccccc1OC (centres undefined)	none
COc1ccc(-c2ccc(CN)cc2)cc1	none
